Data reported in PubChem BioAssay (NCI).
The panel holds about 79,000 compounds, 15% with a hit somewhere; the sample as a whole holds those more often. Unmarked numbers belong to inactive results. Cut-off read from the data, not from the text of the source: active = growth inhibition above about 70%; inactive = the rest. Where a SMILES comes first, the peptide text is derived from it. The star is where a group is joined. Boc = CC(C)(C)OC(=O)*

assay: NCI Yeast Anticancer Drug Screen. Data for the sgs1 mgt1 strain (AID 161);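 note: 0% = growth of cultures given vehicle only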; conditions: S. cerevisiae sgs1 mgt1 strain, at 50.0 µM, active compounds read high
In short: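 Growth of a repair-deficient yeast mutant was monitored after compound treatment and expressed as inhibition relative to vehicle-treated cultures.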

SMILES | growth inhibition [%]
O=c1oc2c(CN3CCOCC3)c(O)ccc2c2c1CCCC2 | 22.8
C/C(=N\NC(=S)Nc1ccc(S(=O)(=O)O)cc1)c1ccccn1 | 34.5
Cc1ccc(N=Nc2c(N)nc(N)[nH]c2=O)c(C)c1 | -11.9
CC(=O)N(C(C)=O)C(CS)C(=O)O (stereo not given) | 2.85
O=C1NC(=O)C(=C/C=C/C=C\C2C(=O)NC(=O)NC2=O)C(=O)N1 | -10.1
Nc1ccc2[nH]c(=S)sc2c1 | -7.2
CN(C)c1nc(=Nc2ccc3c(c2)OCO3)ss1 | 54
CC1=CC(C)(C)N=C2SC(=O)c3nc4ccccc4c(=O)n3N12 | 13.8
CCCCC1(CO)NC(=O)NC1=O (stereo not given) | -8.7
CC(O)(CCCCCl)c1nc2ccccc2s1 (stereo not given) | 25.4
COC(=O)/C(C)=C/C=C/C(OC)C(OC(N)=O)/C(C)=C/C(C)C(O)C(CC(C)CC1=C(OC)C(=O)C=C(N)C1=O)OC (stereo not given) | 17
COC(=O)CCC(=O)c1ccc(OC)cc1 | 3.35
COc1ccc(-c2cc(=O)c3cc(O)ccc3o2)c(OC)c1OC | 11.4
CCC(C)OC(=O)C1C(=O)CC(c2ccccc2)C1c1ccccc1 (stereo not given) | -4.8
Cc1cc([N+](=O)[O-])ccc1N=NC(=O)NNc1ccc([N+](=O)[O-])cc1C | 8.35
Cc1nc(N)[nH]c(=O)c1CCCN=Cc1ccc([N+](=O)[O-])cc1 | 14.4
CNS(=O)(=O)c1ccccc1C(=N)c1ccccc1 | -27.6
C=C1C(=O)OC2(CCCCC)CCCCC12 (stereo not given) | -11.2
COc1ccc(C(=O)C(c2ccccc2)c2ccccc2)cc1 | -13.2
O=C(O)CCC(=O)c1ccc[nH]1 | -30.1
Nc1nc(N)c2ncn(-c3ccc(Cl)cc3)c2n1 | 9.8
C=C1CC[N+]2(CCCC)CCCC12 (stereo not given) | 16.2
Clc1cccc(-c2sc(-c3ccsc3)cc2Cc2ccsc2)c1 | -22.1
CCOC(=O)C(=CNC(=S)c1cccnc1)C(=O)OCC | -20.9
C#C/C=C/CC1OC(C(Br)CC)CC(Br)C2CC1O2 (stereo not given) | 36.4

assay: NCI Yeast Anticancer Drug Screen. Data for the cln2 rad14 strain (AID 165);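 note: 0% = growth equal to vehicle treated cultures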; conditions: S. cerevisiae cln2 rad14 strain, at 50.0 µM, active compounds read high
In short: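 Strain: cln2 rad14 yeast, altered in cell cycle control and DNA damage repair. Read-out: growth inhibition vs vehicle.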

SMILES | growth inhibition [%]
CC(C)[C@@H]1CC[C@@H](C)C[C@H]1OC(=O)/C=C1\C(C(=O)O[C@@H]2C[C@H](C)CC[C@H]2C(C)C)[C@H]2C=C[C@@H]1O2 (stereo not given in full) | -25.1
COc1cc([N+](=O)[O-])ccc1NC(=O)C(Br)C(Br)c1ccccc1 (stereo not given) | -1.4
COc1ccc(C(=O)c2ccc(Cl)cc2)c(O)c1OC | 3.9
Cc1cc(=O)[nH]c(NN2C(Cl)C(=O)C2c2cccc(Cl)c2)n1 (stereo not given) | 2.6
COC(=O)CNC(=O)C(CC(C)C)NC(=O)C(CC(C)C)NC(=O)OC(C)(C)C (stereo not drawn) (Boc-Leu-Leu-Gly-OMe; configuration not given here) | 10.5
CCC1(C)OC(C)CC(C)(C)O1 (stereo not given) | -0.25
OCc1ccccc1CO | 13.3
Oc1ccc(Br)cc1C1Nc2ccccc2S1 (stereo not given) | -28.3
CN(C(=N)N)c1ccc(C(=O)Oc2ccc([N+](=O)[O-])cc2)cc1 | 1.35
CC1(C)OC(C(CCl)OS(C)(=O)=O)C(C(CCl)OS(C)(=O)=O)O1 (stereo not given) | 24.9
Nc1cc2c(cc1Br)-c1cc(Cl)c(Cl)cc1C2=O | -23.1
COc1cc(-c2c(C)c(C)nc(OC)c2C#N)cc(OC)c1OC | -19.1
CCCCCN(CCCCC)C(C)=O | -0.65
O=C1C(c2ccccc2Cl)[C@H]2CC=C[C@H]2N1O (stereo not given in full) | 6.65
O=S(=O)(Nc1ncccn1)c1ccc(N=NSC2=NC=NC3=NC=NC32)cc1 (stereo not given) | 4
O=c1oc2c(CN3CCOCC3)c(O)ccc2c2c1CCCC2 | 29.9
C/C(=N\NC(=S)Nc1ccc(S(=O)(=O)O)cc1)c1ccccn1 | 19.1
Cc1ccc(N=Nc2c(N)nc(N)[nH]c2=O)c(C)c1 | 9.6
CC(=O)N(C(C)=O)C(CS)C(=O)O (stereo not given) | 14.8
O=C1NC(=O)C(=C/C=C/C=C\C2C(=O)NC(=O)NC2=O)C(=O)N1 | 2.1

SMILES | growth inhibition [%]
Nc1ccc2[nH]c(=S)sc2c1 | -1.6
CN(C)c1nc(=Nc2ccc3c(c2)OCO3)ss1 | 34.1
CC1=CC(C)(C)N=C2SC(=O)c3nc4ccccc4c(=O)n3N12 | -11.3
CCCCC1(CO)NC(=O)NC1=O (stereo not given) | 8.95
CC(O)(CCCCCl)c1nc2ccccc2s1 (stereo not given) | -0.8
COC(=O)/C(C)=C/C=C/C(OC)C(OC(N)=O)/C(C)=C/C(C)C(O)C(CC(C)CC1=C(OC)C(=O)C=C(N)C1=O)OC (stereo not given) | 9.3
COC(=O)CCC(=O)c1ccc(OC)cc1 | -0.95
COc1ccc(-c2cc(=O)c3cc(O)ccc3o2)c(OC)c1OC | -6.95
CCC(C)OC(=O)C1C(=O)CC(c2ccccc2)C1c1ccccc1 (stereo not given) | -1.45
Cc1cc([N+](=O)[O-])ccc1N=NC(=O)NNc1ccc([N+](=O)[O-])cc1C | -33.1
Cc1nc(N)[nH]c(=O)c1CCCN=Cc1ccc([N+](=O)[O-])cc1 | 7.7
CNS(=O)(=O)c1ccccc1C(=N)c1ccccc1 | -4.95
C=C1C(=O)OC2(CCCCC)CCCCC12 (stereo not given) | -9.9
COc1ccc(C(=O)C(c2ccccc2)c2ccccc2)cc1 | 4.35
O=C(O)CCC(=O)c1ccc[nH]1 | 19.2
Nc1nc(N)c2ncn(-c3ccc(Cl)cc3)c2n1 | -21.4
C=C1CC[N+]2(CCCC)CCCC12 (stereo not given) | -4.1
Clc1cccc(-c2sc(-c3ccsc3)cc2Cc2ccsc2)c1 | -28.6
CCOC(=O)C(=CNC(=S)c1cccnc1)C(=O)OCC | -7.75
C#C/C=C/CC1OC(C(Br)CC)CC(Br)C2CC1O2 (stereo not given) | 24.4
